The entries come from a sample that favours hits as a whole.
TbREL1 primary: TbREL1 inhibition, primary screen; AID 1117264; inhibition, % at 9.66 µM; TbREL1 RNA ligation, FRET fluorescence; hit rate 0.49% among 89,000;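 active = inhibition above the mean inhibition across all screened compounds plus 3 SD, cut at about 11% in these data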;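 note: 0% = plate median of test wells and 100% = NSC42067 control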
TbREL1 confirm: TbREL1 inhibition, confirmation. shares compounds with TbREL1 primary. TbREL1 RNA ligation, FRET fluorescence. inhibition, % at 9.66 µM. hit rate 37% among 390;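 active = mean inhibition across replicates above a set limit taken from the earlier primary screen, cut at about 11% in these data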;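 note: 0% = REL1 with substrate and DMSO and 100% = REL1 plus control inhibitor NSC42067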
Numbers without * were called inactive.

SMILES	TbREL1 primary	others
O=C(Nc1ccccc1)N1CCN(CCc2ccccc2)CC1	-3
COc1ccccc1NC(=O)C(C)OC(=O)COc1cccc2c1OC(C)(C)C2 (stereo unspecified)	1
COC(=O)C1=C(C)N(Cc2ccccc2C(F)(F)F)C(=NCC2CC2)NC1c1ccc(C(F)(F)F)cc1 (stereo unspecified)	10
O=C(O)CCCNC(=O)Nc1ccccc1	1
c1ccc([C@H]2CNCCN2CCc2cccc3ccccc23)cc1	4
CCC(C)NC(=O)C1CCN(S(=O)(=O)c2cccnc2)CC1 (stereo unspecified)	2
COC(=O)C1=C(C)N(Cc2ccccc2)C(=NCc2ccco2)N[C@H]1c1cccc(F)c1	5
COC(=O)[C@]12C[C@H](CC(=O)N3CCCC3)C(=O)N(CCc3ccc(OC)c(OC)c3)C1=C[C@H](C(C)C)O[C@@H]2C1CC1	-4
COC(=O)C1=C(C)N(Cc2ccccc2)C(=S)NC1c1cccc(Br)c1 (stereo unspecified)	-5
Cc1ccc(CNc2cnccn2)cc1	0
O=C(Nc1nc2ccccc2s1)c1ccc(F)cc1	15*	TbREL1 confirm=7
Nc1cc(S(=O)(=O)O)cc([N+](=O)[O-])c1O	21*	TbREL1 confirm=59*
Cc1ccc(CN2C(=O)c3ccccc3NC23CCN(Cc2ccccc2)CC3)cc1	-5
COc1ccc(/C=C/C(=O)OC(C)C(=O)c2ccccc2)cc1OC (stereo unspecified)	0
O=C(OCc1cn(Cc2cccc(F)c2F)nn1)N1CCOCC1	6
Cc1ccc(CN2CCCCC(NC(=O)c3ccc(C)cc3)C2=O)cc1 (stereo unspecified)	1
COC(=O)[C@@]12C[C@@H](CC(=O)NCc3ccc(C)o3)C(=O)N(CCc3ccc(OC)c(OC)c3)C1=CCC(C)(C)C2	0
Cc1cc(SCC(=O)N/N=C/c2ccc(O)c(O)c2O)c(C)cc1Br	-2
COc1ccc(NS(=O)(=O)c2ccc3c(c2)[C@H]2C=CC[C@H]2[C@@H](c2ccc(C(=O)O)cc2)N3)cc1	15*	TbREL1 confirm=17*
Cc1cccc(NC(=O)c2ccc(C(=O)c3ccccc3)o2)c1	2
COc1cc(C(=O)N2CCN(S(=O)(=O)c3cc(C)ccc3C)CC2)ccc1OCC(=O)N1CCOCC1	7
COc1cc(C(=O)N2CCN(c3ccccc3O)CC2)ccc1OCC(=O)N1CCOCC1	2
CSc1nc2ccc(NC(=O)c3c(-c4ccccc4)noc3C)cc2s1	1
C[C@H]1CN=C(Nc2ccccc2)N1CCCC1CCCC1	3
COC(=O)C1=C(C)N(Cc2ccc(C(F)(F)F)cc2)C(=NCC2CC2)NC1c1ccccc1C(F)(F)F (stereo unspecified)	14*	TbREL1 confirm=16*
SMILES	TbREL1 primary	others
COc1cccc(CC(=O)OCC(=O)NC2(C#N)CCCC2)c1	0
S=C(NCc1ccc(Cl)c(Cl)c1)NCc1ccco1	-1
CC(=O)CSc1nc(N)c(C#N)c(-c2cccs2)c1C#N	3
COC(=O)[C@]12C[C@H](CC(=O)N3CCCCC3)C(=O)N(Cc3ccc(Cl)cc3Cl)C1=C[C@H](C(C)(C)C)O[C@@H]2C	10
Cc1ccc(-c2cc3nc(C)cc(N4CCN(C(=O)c5ccoc5)CC4)n3n2)cc1	11
Oc1ccc(Nc2ccccc2F)c2cccnc12	17*	TbREL1 confirm=-9
CN(C)CCCNc1ncnc2sc(-c3ccccc3)cc12	14*	TbREL1 confirm=4
O=C(CN1CCN(C(c2ccccc2)c2ccccc2)CC1)NC(=O)NCc1ccco1	-5
Cc1ccc(NC(=O)C2CCN(S(=O)(=O)c3ccc4[nH]c(=O)oc4c3)CC2)cc1F	-1
O=C(Nc1ccc(SC(F)F)cc1)c1cc(-c2ccncc2)nc2ccccc12	4
COCCCNCCCCOc1c(Cl)cc(C)cc1Br	12*	TbREL1 confirm=8
O=C(Nc1cccc(F)c1)c1ccc(S(=O)(=O)N2CCOCC2)cc1	-2
COC(=O)C1=C(C)N(Cc2ccc(C(F)(F)F)cc2)C(=NCc2ccccc2C(F)(F)F)NC1c1ccc(Cl)cc1 (stereo unspecified)	11*	TbREL1 confirm=16*
Oc1cc2c(cc1O)[C@H]1c3ccc(O)c(O)c3OC[C@@]1(O)C2	21*	TbREL1 confirm=62*
O=C(N/N=C/c1cccc(OC(=O)c2cccc(Br)c2)c1)c1cccnc1	1
CC(=O)c1cnc(N(C)C)s1	0
O=C(NCc1ccc(OC(F)(F)F)cc1)c1cccc2c1C(=O)c1ccc(N3CCCCC3)cc1S2(=O)=O	5
Cc1cc(C)n(CCC(=O)N/N=C/c2ccc(Cl)c([N+](=O)[O-])c2)n1	-3
Cc1cc(Cl)c(OCCCn2cncn2)c(Br)c1	-1
Cc1cccc(-n2c(CNC(=O)COc3ccccc3)nnc2SCC(=O)Nc2nccs2)c1	3
COc1ccc(C(=O)N/C(=C\c2cccc3ccccc23)C(=O)N2CCN(C)CC2)cc1	-2
O=C(CN(c1ccc(F)cc1)S(=O)(=O)c1ccc2c(c1)OCCO2)NCC1CCCO1 (stereo unspecified)	7
